A selection: hits, their analogues and other compounds. The true share with any hit is near 4.1%.
pCIP destab – p/CIP protein destabilization. 290,000 compounds, 0.01% hits. Q05BA5. decrease of EGFP signal, % at 10 µM. F442A p/CIP-EGFP cells, EGFP fluorescence, 16 h;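 active = EGFP signal decrease of at least 30% at 10 µM or well 3 SD below plate mean, unless failing retest; inactive = the rest, including hits failing retest or dose response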
MPTP block – inhibitors of mitochondrial permeability transition pore; isolated mouse mitochondria, Ca2+ swelling absorbance, 30 min; inhibition, % at 10 µM; 360,000 compounds, 1.4% hits; AID 602449;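 active = inhibition of 50% or more, scaled per plate between neutral and stimulator controls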
NR3A LBD binder – modulates the human NR3A ligand-binding domain | AID 1259313 | 340,000 compounds, 2.5% hits | Tm shift relative to glycine control, % at 25 µM | NR3A LBD differential scanning fluorimetry, Tm shift; 0% = protein alone, 100% = glycine-bound protein;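 active = melting temperature shift of at least 10% of the positive control shift, at one fixed dose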
MIN6 prolif – induces beta-cell replication in MIN6 cells | AID 2380 | 330,000 compounds, 0.29% hits | MIN6 cells proliferation, ATPlite luminescence, 48 h; cells starved in 0.2% serum; 100% = growth in 10% serum | proliferation, % at 10 µM;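 active = compounds whose signal lies at least 3.5 SD above the mean of all wells on their plate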
FAS TE block – inhibitors of human fatty acid synthase thioesterase domain. P49327. recombinant FAS-TE, OMFH fluorogenic substrate, fluorescence endpoint. inhibition, % at 15 µM. 360,000 compounds, 0.67% hits. AID 602261;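 active = compounds whose normalised, plate-corrected inhibition of enzyme fluorescence in the single-dose primary screen is 50% or more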
Rh123 counter – Rhodamine 123 counter-screen of mitochondrial pore hits. shares compounds with MPTP block. isolated mitochondria, membrane potential, Rhodamine 123 fluorescence. inhibition, % at 10 µM. 5,000 compounds, 78% hits. AID 624504; in the data active = inhibition above about 22%
MPTP abs DR – dose response confirmation of mitochondrial permeability transition pore inhibitors; shares compounds with MPTP block; isolated mitochondria swelling, absorbance; IC50, µM; 780 compounds, 58% hits; in the data active = IC50 below about 20 µM
MPTP cs DR – active in counter-screen for permeability transition pore inhibitors; shares compounds with MPTP block; isolated mitochondria counterscreen, fluorescence read-out; IC50, µM; 780 compounds, 49% hits; AID 651564; in the data active = IC50 below about 80 µM
Each line names hits and unclear results; the compound was inactive in the other large screens (follow-up assays come after a bar, where shown).

COC(=O)c1cccc(NC(=O)NC(=O)c2ccccc2Cl)c1	none
COc1ccccc1-c1ncn(Cc2cccc(-c3ccccc3)c2)c1CC(C)C	none (no result: pCIP destab, NR3A LBD binder, MIN6 prolif)
O=C(CSc1nc2cc(Cl)c(Cl)cc2[nH]1)c1ccc2c(c1)OCO2	MPTP block 78.4, NR3A LBD binder 17.5 | Rh123 counter 72.6
O=C(Nc1ccc(Cl)cc1)Nc1cc(S(=O)(=O)N2CCOCC2)ccc1N1CCCC1	MPTP block 71 | Rh123 counter 73
COc1ccccc1NC(=S)NNC(=S)Nc1ccc(OC(F)F)cc1	MPTP block 97, NR3A LBD binder 32 | Rh123 counter 81
Cc1ccccc1CN1CCN(CC(=O)NCCCN2CCN(c3ccc(F)cc3)CC2)C1=O	MPTP block 56 | Rh123 counter inactive
COc1ccccc1C1OC(c2cccc([N+](=O)[O-])c2)=NN1C(C)=O (stereo not given)	none
Cc1ccc(S(=O)(=O)n2ccc3c(OCCOCCNCc4ccc(F)cc4)cccc32)cc1	MPTP block 68 | Rh123 counter 86
CCN(CC)C(=S)Nc1ccc(Cl)c(Cl)c1	MPTP block 71 | Rh123 counter 59
Cc1ccc2c(c1)C1CN(C)CCC1N2S(=O)(=O)c1ccc(C#N)cc1 (stereo not given)	none (no result: pCIP destab)
COC(=O)c1ccc(N2C(c3ccsc3)=Cc3cc4c(cc3C2CC(=O)c2ccco2)OCO4)cc1 (stereo not given)	none (no result: pCIP destab, NR3A LBD binder, MIN6 prolif)
NC(=S)N/N=C/c1c[nH]c2ccccc12	none
CC1CCCCN1C(=O)CSc1nc2c(c(=O)n(C)c(=O)n2C)n1C (stereo not given)	none
CC(=O)c1ccc(Oc2cc(-c3ccccc3)nc(-c3ccccc3)n2)cc1	MPTP block 53 | Rh123 counter inactive | MPTP abs DR inactive | MPTP cs DR inactive
O=C(NCCN1C(=O)S/C(=C\c2ccc(Cl)c(Cl)c2)C1=O)C1COc2ccccc2O1 (stereo not given)	MPTP block 99 | Rh123 counter 92
CC1CCN(S(=O)(=O)c2ccc(NC(=O)Cn3nnc(-c4ccccc4)n3)cc2)CC1	MPTP block 54, NR3A LBD binder 11 | Rh123 counter 56
CCOC(=O)c1c(NC(=O)CSc2nnc(-c3cccnc3)o2)sc(C(C)=O)c1C	MPTP block 75 | Rh123 counter inactive | MPTP abs DR inactive | MPTP cs DR 13
O=S(CC(O)(c1ccccc1)c1ccccc1)CC(O)(c1ccccc1)c1ccccc1	none (no result: pCIP destab, NR3A LBD binder, MIN6 prolif)
CCSc1nnc(NC(=O)Nc2cccc(C)c2)s1	MPTP block 82 | Rh123 counter 84
FC(F)(F)c1ccc(NC(=S)NC2CCCCC2)cc1	MPTP block 99 | Rh123 counter 78
CC1=NN(c2ccc(C)cc2C)C(=O)C1C(c1ccccc1O)C1C(=O)N(c2ccc(C)cc2C)N=C1C (stereo not given)	none
O=c1oc2c(-c3ccc([N+](=O)[O-])cc3)cc(O)cc2s1	MPTP block 78 | Rh123 counter 55
CC(C)(C)c1ccc(OCC(=O)Nc2ccncc2)c(Br)c1	MPTP block 108.3 | Rh123 counter 87.5
O=C(Nc1ccc(Cl)c(Cl)c1)c1ccc(Cn2cc(Cl)cn2)cc1	MPTP block 54, NR3A LBD binder 24 (no result: MIN6 prolif) | Rh123 counter 87
CCOc1ccc(OCCC(=O)Nc2cccc(S(=O)(=O)N3CCCC3)c2)cc1	none (no result: pCIP destab)
Cc1cc(Cl)nc(-c2ccccc2O)n1	none
CCOc1ccc(N/N=C(/C#N)C(N)=O)cc1	none
S=C(NCCc1ccccn1)Nc1cc(Cl)cc(Cl)c1	MPTP block 60 | Rh123 counter 77
COc1cc(/C=C(\C#N)c2nc3ccc(C)cc3[nH]2)cc([N+](=O)[O-])c1O	none (no result: MIN6 prolif)
O=C(CSc1ncnc2c1oc1ccccc12)N1CCCc2ccccc21	MPTP block 79 | Rh123 counter 72
Cc1ccc(-c2noc(C3CCCN(C(=O)c4ccc(C(C)(C)C)cc4)C3)n2)o1 (stereo not given)	MPTP block 61 | Rh123 counter 39
Cc1ccc(NC(=O)CS(=O)CC(=O)N(CC(=O)NC(C)(C)C)c2cccc(C)c2C)cc1 (stereo not given)	none
CCOc1cc(C(C(=O)NCC2CCCO2)N(C(=O)Cn2nnc3ccccc32)c2ccccc2C(C)=O)ccc1O (stereo not given)	none
COc1ccc(-c2nc(CN3CCN(c4ncnc5ccccc45)CC3)c(C)o2)c(OC)c1	MPTP block 66 | Rh123 counter 29
FC(F)(F)Oc1ccc(NC(=S)Nc2ccccc2N2CCOCC2)cc1	MPTP block 90 | Rh123 counter 81
CC1CCCN(CC(O)COC(c2ccccc2)c2ccccc2)C1 (stereo not given)	none
COc1ccc(NC(=S)NC(NC(=O)c2cccc(Cl)c2)C(Cl)(Cl)Cl)c([N+](=O)[O-])c1 (stereo not given)	MPTP block 92, NR3A LBD binder 13 | Rh123 counter 51
CCOC(=O)c1ccc2nc(Nc3nc4ccc(F)cc4s3)sc2c1	MPTP block 101, NR3A LBD binder 28 | Rh123 counter inactive | MPTP abs DR 5 | MPTP cs DR <2.5
CC1=NN(C(=O)c2ccc(Br)cc2)C(O)(C(F)(F)OC(F)(F)F)C1 (stereo not given)	MPTP block 68 | Rh123 counter 78
CCCCN(Cc1cc2cccc(C)c2[nH]c1=O)S(C)(=O)=O	none
CCN1C(=O)[C@H]2[C@@H](c3ccc(C)cc3)N3C(=O)N(c4ccc(OC)cc4)C(=O)[C@@]3(Cc3ccc(Cl)cc3)[C@H]2C1=O	none
Cc1c(CCOC(=O)C23CC4CC(CC(C)(C4)C2)C3)sc[n+]1CC(=O)c1ccccc1	none
Cc1nnc2ccc(Oc3ccc(-c4ccccc4)cc3)nn12	MPTP block 74 | Rh123 counter 66
COc1ccc(S(=O)(=O)N2CCN(c3ccc(C)cc3C)CC2)cc1OC	MPTP block 57 | Rh123 counter 82
N=c1c(S(=O)(=O)c2ccc(Cl)cc2)cc2c(=O)n3ccccc3nc2n1CCN1CCOCC1	MPTP block 60 | Rh123 counter inactive | MPTP abs DR inactive | MPTP cs DR inactive
COC(=O)c1ccc2nc(NC(=O)C(C)C)sc2c1	none
CCc1ccc(NC(=O)c2ccc(F)c(S(=O)(=O)NCC3COc4ccccc4O3)c2)cc1 (stereo not given)	MPTP block 84, NR3A LBD binder 16 | Rh123 counter 78
CCOC(=O)C1(Cc2ccccc2)CCCN(Cc2cnn(CC)c2)C1 (stereo not given)	MPTP block 64 | Rh123 counter inactive | MPTP abs DR inactive | MPTP cs DR inactive
COc1ccc(Cl)cc1CC=NNC(=O)c1cccc(C)c1O	none (no result: pCIP destab, MIN6 prolif)
Cc1ccc(NC(NC(=O)c2cccs2)C(Cl)(Cl)Cl)cc1 (stereo not given)	none
O=c1[nH]c2cc3c(cc2cc1C(c1nnnn1C1CCCCC1)N1CCSCC1)OCCO3 (stereo not given)	MPTP block 62.9 | Rh123 counter inactive
CC(C)(C)c1ccc(NC(=O)N2CCN(c3ccc([N+](=O)[O-])cn3)CC2)cc1	MPTP block 66.9 | Rh123 counter 54.3
COC(=O)C[C@@H]1C=C[C@H](NC(=O)Nc2ccc(F)cc2)[C@@H](CO)O1	none (no result: pCIP destab, NR3A LBD binder, MIN6 prolif, FAS TE block)
Cc1nc2ccccc2nc1Nc1cccc(Cl)c1	none

Bioassay records from PubChem BioAssay.
